The source of these data is ChEMBL document CHEMBL1157539, “Thousands of chemical starting points for antimalarial lead identification” (Nature, 2010).

The experiment has as its system Plasmodium falciparum. Description: GSK_TCMDC: Inhibition of Plasmodium falciparum 3D7 in whole red blood cells, using parasite LDH activity as an index of growth. Test compounds present at 2uM. The class given is functional.
`O=C(c1ccco1)c1cn(CCOc2ccccc2)c2ccccc12`: the Inhibition (usually how much of the control response was suppressed) is listed as 98%.

For `COc1cc(/C=C/C(=O)NC2CCC(N3CCC(c4ccccc4C)CC3)CC2)cc(OC)c1` (centres undefined), the Inhibition is 89%. The value for `COc1ccc2nc(C)cc(N/N=C/c3cccc([N+](=O)[O-])c3)c2c1` was 100%; that for `CCOCCCn1c(=N)c(C(=O)NC(C)c2ccccc2)cc2c(=O)n3cccc(C)c3nc21` (centres undefined) was 95%; that for `CCC(Cc1ccccc1)c1cc(O)c(Cc2ccc(-c3ccccc3)cc2)c(=O)o1` (centres undefined) was 89%. Turning to `COc1ccc(NC(=O)[C@H](CC(C)C)Nc2cc(C)nc(NCc3cccc(C)c3)n2)cc1.O=C(O)C(F)(F)F`, the Inhibition came to 100%. `N=C(N)NC(=O)Nc1ccc(Cl)c(Cl)c1` came in with an Inhibition of 95%. The value for `N=C(N)Nc1ccc(C(=O)O)c(O)c1` was 94%; that for `O=C(O)C(F)(F)F.O=C1OC(c2ccccc2)(c2ccccn2)CN1C1CCN(Cc2cccn2-c2ccc(Cl)cc2)CC1` (centres undefined) was 99%; that for `COc1ccc(-c2csc3ncnc(Cl)c23)cc1OC` was 93%.

For `O=C(Nc1cccc(CN2CCN(C(=O)c3cccc(Cl)c3)CC2)c1)c1ccco1.O=C(O)C(F)(F)F`, the Inhibition was 96%.

As for `COc1cc(CN2CCC(C(=O)Nc3ccc(-c4cccc(C)c4)cc3)CC2)ccc1O`, the Inhibition stood at 100%. The value for `CC(=O)N1N=C(c2ccc(Cl)cc2)Sc2c1nc(-c1ccccc1)n2C(C)=O` was 100%; that for `C[C@H](NC(=O)[C@H](CCCCNC(=O)OC(C)(C)C)NC(=O)OC(C)(C)c1ccc(-c2ccccc2)cc1)C(=O)OCc1ccccc1` was 97%.
